Pf growth 48h = inhibits P. falciparum growth in the first generation, 48 h; Potency, µM (titrated, usually from 28.7 µM), for the others: at the highest dose activity change, negative = inhibition, hits mostly inhibitors; P. falciparum luciferase growth in erythrocytes, 48 h; AID 504832; hit rate 5.9% among 310,000; further: potency means the concentration at half of the fitted maximal effect; on the % scale 0 is the no-effect control and ±100 the full control effect
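Luciferase-expressing P. falciparum in infected erythrocytes (2% hematocrit, 0.1% parasitemia final) in RPMI 1640/0.5% Albumax were exposed to compound for 48 hours at 37 C, 5% CO2; growth read as luminescence.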
CHX counter = counter-screen hit for Shiga toxin inhibitors, cycloheximide | cell reporter, cycloheximide protein synthesis inhibition counterscreen | max response, % | hit rate 12% among 300,000 | AID 2314; in the data active means max response mostly above about 13%, no sharp cut-off; inactive means mostly below about 14%; further: read at 38.3 µM for the half of the compounds with a filed dose; 0% is about no effect
NS1 inh = inhibitors of influenza NS1 protein function; AID 2326; hit rate 0.4% among 270,000; Potency, µM (top dose mostly 46.1 µM), inactives show at the top dose activity, positive = more growth; calls by dose curve; further: potency means the concentration at half of the fitted maximal effect; actives are rising curves; nearly all actives have a fitted effect of over 50% in size
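S. cerevisiae expressing influenza A NS1, grown in glucose, washed, then diluted 1:100 into pH 6.0 -URA galactose medium with 23 nl compound. Growth recovery read as OD600; NS1-free strain serves as control.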
Shiga toxin inh = inhibitors of Shiga toxin in Vero cells | Vero cells, Shiga toxin protein synthesis inhibition reporter | inhibition, % at 38.7 µM | hit rate 9.2% among 290,000 | AID 2315; in the data active means inhibition mostly above about 28%, no sharp cut-off; inactive means mostly below about 43%; further: 0% is about no effect
Pf growth 96h = P. falciparum growth inhibition at 96 hour, primary screen for plastid delayed-death inhibitors; P. falciparum luciferase reporter growth, 96 h; Potency, µM (series often up to 28.7 µM), for inactives: top-dose activity change, negative = inhibition, actives largely listed as inhibitors; hit rate 6.9% among 320,000; further: potency means the concentration at half of the fitted maximal effect; on the % scale 0 is the no-effect control and ±100 the full control effect
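Parasite growth measured via integrated firefly luciferase reporter in P. falciparum. Infected erythrocytes at 2% hematocrit, 0.05% parasitemia final were treated 96 hours at 37 C under 5% CO2, and luminescence was read.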
Sm TGR inh = inhibitors of Schistosoma mansoni thioredoxin glutathione reductase; Q962Y6; purified TGR, DTNB reduction, TNB absorbance 405 nm; Potency, µM (doses to about 114 µM), for the others: at the top dose activity change, negative = inhibition, most hits filed as inhibitors; hit rate 3% among 360,000; AID 485364; further: potency means the concentration at half of the fitted maximal effect; on the % scale 0 is the no-effect control and ±100 the full control effect; nearly all actives have a fitted effect of over 60% in size
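Kinetic colorimetric format: TGR-catalysed, NADPH-driven DTNB reduction monitored via TNB absorbance. Enzyme dispensed at 20 nM; compound exposure 15 min at room temperature before reaction start.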
The depositor's hits bear a star; ? = inconclusive; . = no result given; + = active, no number; [ ] = dose if it differs, or a comment. Shown are actives, neighbours in structure and some others; about 21% of the full set was active somewhere. Unless noted, the call rests on the fitted dose curve; in most records, active means well fitted curve in the direction sought with a large enough effect; inconclusive means small, poorly fitted or top-dose-only effect, or another doubt; inactive means no such curve, though single readings can be large; an effect the other way counts as inactive or inconclusive.

SMILES	Pf growth 48h	CHX counter	NS1 inh	Shiga toxin inh	Pf growth 96h	Sm TGR inh
O=C(Cn1ncc2c(=O)oc3ccccc3c21)N1CCN(c2ccc(Cl)cc2)CC1	.	.	.	.	.	-6%
Cc1nc2c(oc3ccccc32)c(=O)o1	?	88*	-13%	144*	.	11µM*
C#CCOCCOCCOCCNc1nc(N2CCN(C(=O)CCCCCCCCCCNC(=O)[C@H](CO)n3cc(CCCCCN)nn3)CC2)nc(N2CCN(C(=O)CCCCCCCCCCNC(=O)[C@H](CCCN=C(N)N)n3cc(C[C@@H](C)CC)nn3)CC2)n1	3.3µM*	.	.	.	2.6µM*	45µM*
CCOC(=O)c1c(N)sc(C(=O)Nc2ccccc2F)c1C	95%	37*	-4%	37	-26%	.
O=C1CC(c2ccc3c(c2)OCO3)CN1 (configuration not stated)	23%	-2	2%	-17	?	-1%
O=c1cc(O)nc(SCc2ccccc2)n1-c1ccc(F)cc1	2.9µM*	-3	12%	-7	?	-19%
COc1ccc2c(c1)Cc1sc(NC(=O)c3ccccc3)nc1-2	.	48*	-2%	145*	2.9µM*	-22%
COCC(C)n1c(C)cc(C(=O)COC(=O)c2ccc3ncsc3c2)c1C (configuration not stated)	-3%	24*	3%	68*	-18%	-24%
Cc1ccc(-c2cc(-c3cccc(F)c3)n[nH]2)c(O)c1	?	31*	-86%	76*	.	-12%
Cc1ccc(-n2nc3c(c2NC(=O)c2c(-c4ccccc4Cl)noc2C)CSC3)cc1	13µM*	21	-18%	-3	20%	-1%
COc1ccc(C2=NS(=O)(=O)N(C)C(C(=O)NC3CCCC3)=C2)cc1OC	1%	1	7%	2	2%	5%
O=C(/C=C/c1ccc([N+](=O)[O-])cc1)c1cccnc1	-1%	-2	-23%	-6	-26%	16µM*
CCOC(=O)Cn1c(=O)c2c(nc3n2CCN3c2ccc(CC)cc2)n(C)c1=O	.	.	.	.	.	11%
COc1ccc(NC(=O)c2oc3ccccc3c2NC(=O)c2ccco2)cc1	?	47*	-38%	35*	1%	-10%
Cc1ccc(C(=O)O/N=C(\N)c2ccc(Br)cc2)cc1C	.	42*	-23%	130*	-18%	2%
N#CCn1nnc(-c2ccc3c(c2)OCO3)n1	27%	34*	-5%	40	?	-18%
CCN1CCN(C(=O)CN(CC)S(=O)(=O)c2ccc(F)cc2)CC1	-7%	-2	7%	-18	3.3µM*	0%
Cc1ccsc1/C=N/NC(=O)c1ccc2nc[nH]c2c1	58%	21*	7%	32*	41%	-1%
COc1ccc(CN2C(=NC(=O)C3CCCCC3)SC3CS(=O)(=O)CC32)cc1 (configuration not stated)	?	-5	-5%	-7	15µM*	-1%
Cc1cccc[n+]1C1C(c2ccccc2)C(C#N)=C(C(=C=[N-])C#N)NC1(O)C1CC1 (configuration not stated)	?	1	?	-10	?	5.6µM*
CC1CC(c2ccccc2)=Nc2ccccc2N1 (configuration not stated)	40%	46*	-2%	54*	25%	?
Cc1c(Cl)ccc2sc(NC(=O)C3CC3)nc12	25%	18*	-48%	28*	34%	4%
COc1ccc(-c2c(C)nc(N)nc2-c2ccc(OC)cc2O)cc1	?	12	-4%	9	?	4%
CNS(=O)(=O)c1cccc(C(=O)OCc2csc(-c3ccccc3)n2)c1	31%	33*	7%	63*	41%	-9%
CCN1C(=O)/C(=C\N(C)C)S/C1=N\S(=O)(=O)c1ccc(C)cc1	-26%	14	.	32	3%	-6%
SMILES	Pf growth 48h	CHX counter	NS1 inh	Shiga toxin inh	Pf growth 96h	Sm TGR inh
COCC1CCN(C(=O)c2cc(COc3cc(C)c(Cl)c(C)c3)on2)C1 (configuration not stated)	12%	72*	-4%	45*	?	106%
CC(=O)NN1C(=O)c2ccccc2NC1c1ccccc1O (configuration not stated)	-23%[0.00184 µM]	-4	4%	-5	25%	-12%
CCN(CC)c1ccc(N=Cc2c(O)[nH]c(=O)[nH]c2=O)cc1	?	5	-5%	3	-75%	?
Cc1cc(-c2n[nH]c(=S)n2/N=C/C=C/c2ccco2)n[nH]1	-6%	-3	13%	-10	-12%	22µM*
Nc1cc(S(=O)(=O)N2CCOCC2)ccc1Oc1cccc(Br)c1	5%	.	.	.	20%	5%
Cc1cccc(OCc2nc(C#N)c(N3CCCC3)o2)c1	12%	2	-5%	-2	?	-10%
CCCc1ccc(C(=O)CCC(=O)O)cc1	51%	52*	?	65*	6%	-6%
Cc1cc(C(=O)NCCC2=CCCCC2)ccc1[N+](=O)[O-]	63%	49*	-34%	96*	43%	-6%
Cn1nccc1NC(=O)Nc1cccc([N+](=O)[O-])c1	9%	7	1%	-4	?	0%
COc1ccc(N2CCN(C(=O)c3ccc(CS(=O)(=O)c4ccc(Br)cc4)o3)CC2)cc1	?	-1	5%	13	?	7%
CCn1c(CSc2nc3ccccc3s2)n[nH]c1=S	.	12	-4%	21	-10%	4%
COC(=O)c1cccc(C23CC4(C2)[C@H](CN(Cc2ccc(-c5ccccc5)cc2)[C@@H]4c2ccccc2)C3c2ccc(Cl)nc2)c1 (some centres not stated)	?	6	12%	-11	?	-25%
C/C(=N\OC(=O)c1c(-c2ccccc2Cl)noc1C)c1ccncc1	31%	-5	4%	-4	23%	1%
O=C(Nc1cnccn1)c1cccs1	0%	19*	-17%	66	.	-6%
O=[N+]([O-])c1cccc(-c2nnc(-c3ccccc3F)o2)c1	114%	30*	-12%	22*	?	-11%
COc1ccc(C(=O)Nc2ccncc2)cc1OC	1%	18	2%	-21	.	-8%
Cc1ccc(NC(=O)C(NC2CCCc3ccccc32)c2ccccc2)c([N+](=O)[O-])c1 (configuration not stated)	13µM*	22*	10%	+	?	7%
COc1ccccc1CCc1nnc(CCC(=O)N(C)Cc2cccc3cnccc23)o1	?	45*	-4%	86*	5%	-3%
Cc1ccccc1C(=O)O/N=C1\CCS(=O)(=O)c2sccc21	149%	39*	6%	83*	41%	-34%
CCOc1nc(NC(=O)NS(=O)(=O)Oc2cccc(Cl)c2)nc(-c2ccccc2)n1	27%	17*	3%	-17	31%	7%
COc1cccc(OC)c1C(=O)Nc1nc2ccc(S(C)(=O)=O)cc2s1	-2%	-3	3%	-14	15%	12%
CN(C)S(=O)(=O)N1CCC(Oc2cccc(C(=O)NC3CCCCCC3)c2)CC1	?	-2	-21%	17	?	-7%
Cc1[nH]cnc1CSCc1ccc(F)cc1	-7%	49*	-10%	31*	?	-18%
COc1cccc(-n2c(SCC(=O)Nc3nccs3)nnc2-c2ccoc2C)c1	8.3µM*	7	-24%	14	145%	-3%
N/C(=N\OC(=O)c1ccccc1[N+](=O)[O-])c1cccnc1	71%	35*	7%	55*	57%	-2%

Screens from PubChem BioAssay.
